Bioassay records (PubChem)
TIM10 inh: inhibits growth of TIM10 yeast strain | S. cerevisiae TIM10 strain growth, BacTiter-Glo luminescence, 24 h | inhibition, % at 10 µM | 330,000 tested, 1.4% active;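 active = inhibition of 40% or more at the single tested concentration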;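 also: wild-type TIM10 isogenic control strain grown at permissive 25 °C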
tim23-1 inh: tim23-1 yeast growth inhibition. S. cerevisiae tim23-1 growth, BacTiter-Glo luminescence, 24 h. inhibition, % at 20 µM. 330,000 tested, 1.3% active;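 active = growth inhibition of the mutant yeast at or above 50%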;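 also: temperature-sensitive mutant grown at 25 °C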
NALP1 yeast inh: blocks the NALP1 inflammasome reconstituted in yeast. 280,000 tested, 0.61% active. S. cerevisiae NALP1/ASC/caspase-1 growth, X-gal OD620, 72 h. AID 2071. inhibition, % at 10 µM; in the data active = inhibition mostly above about 24%, no sharp cut-off; inactive = mostly below about 32%
tim10-1 inh: tim10-1 yeast growth inhibition | S. cerevisiae tim10-1 ts strain growth, BacTiter-Glo, 24 h | inhibition, % at 20 µM | 330,000 tested, 2.2% active | AID 463190;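 active = inhibition of at least 40%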;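 also: mutant grown at 25 °C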
V-ATPase pHluor: yeast V-ATPase proton transport regulation by pHLuorin. response, % at 10 µM. 350,000 tested, 0.37% active. S. cerevisiae, pHLuorin cytosolic pH fluorescence; in the data active = response mostly above about 7.3%, no sharp cut-off; inactive = mostly below about 5.4%; also: actives read high
NLRP3 yeast inh: inhibitors of NALP3 inflammasome in yeast. inhibition, % at 10 µM. Yeast reconstituted NLRP3/ASC/caspase-1, beta-gal luminescence, 24 h. 330,000 tested, 0.39% active;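 active = inhibition of 50% or more; inactive = inhibition below 50%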
tim10-1 confirm: confirmation of tim10-1 mutant yeast growth inhibitors | AID 463213 | 7,400 tested, 56% active | S. cerevisiae tim10-1 ts strain growth, BacTiter-Glo, 24 h | inhibition, % at 20 µM | shares compounds with tim10-1 inh;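 active = inhibition of yeast growth at or above a set limit in either of two repeat tests at 20 µM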;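 also: tim10-1 mutant grown at permissive 25 °C to find synthetic lethal compounds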
tim10 confirm: confirmation of TIM10 yeast growth inhibitors. 4,600 tested, 63% active. inhibition, % at 10 µM. shares compounds with TIM10 inh. S. cerevisiae tim10 strain growth, BacTiter-Glo luminescence, 24 h. AID 463215;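 active = inhibition of yeast growth at or above a set limit in either of two replicates at 10 µM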; also: this counterscreen used the strain with wild-type TIM10
Hits are given with their value; – = inactive; · = no result given. Only some compounds are listed: those with a hit (about 4.2% of all), similar ones and a draw of the others.

SMILES	TIM10 inh	tim23-1 inh	NALP1 yeast inh	tim10-1 inh	V-ATPase pHluor	NLRP3 yeast inh	tim10-1 confirm	tim10 confirm
COc1ccc2c(c1)c1nnc(SC)nc1n2C	81	–	–	63	–	–	66	81
O=C(Nc1cccc(NC(=O)c2ccc([N+](=O)[O-])o2)c1)c1ccco1	66.6	–	–	72.0	–	–	65.8	67.2
O=c1cc(-c2ccccc2)n(S(=O)(=O)c2ccc3ccccc3c2)o1	64	–	·	42	–	–	37	44
Cc1ccc(COc2ccccc2C(=S)N2CCCC2)cc1	42	–	–	40	–	–	–	–
COc1ccccc1N1CCN(C(=O)c2ccc3[nH]c4c(c3c2)CC(C)CC4)CC1 (centres undefined)	49	–	–	53	–	–	38	36
c1ccc(-c2ccc(-c3nccc4ccccc34)[nH]2)cc1	·	·	–	·	·	·	·	·
CCCCNC(=S)Nc1ccc(SC(F)F)cc1	41	–	–	53	–	–	36	30
O=C(CS(=O)c1ccccc1[N+](=O)[O-])Oc1ccc(Br)cc1 (centres undefined)	51	–	–	81	–	–	64	54
CC(C)(C)OC(=O)N1CCC(Cc2cc(-c3cccc(Br)c3)no2)(C(=O)O)CC1	–	–	–	–	–	–	·	·
COC(=O)c1ccccc1NC(=O)C1CCN(C(=O)c2cc(OC)cc(OC)c2)CC1	–	–	–	–	–	–	·	·
C=CCN(CC=C)S(=O)(=O)c1ccc(NC(=O)COc2ccccc2OC)cc1	42	–	–	45	–	–	32	–
Cc1ccnc(NC(=O)c2ccc([N+](=O)[O-])s2)c1	69	–	–	75	–	–	72	80
COc1cccc(Nc2nc(-c3cccs3)nc3ccccc23)c1	48	–	–	53	–	–	36	45
O=C(CN1CCN(S(=O)(=O)c2ccc3ccccc3c2)CC1)Nc1ccc2c(c1)CCC2	53	–	–	44	–	–	46	–
CCC1=Nc2ccccc2-c2nnc(SC)nc2O1	–	–	–	–	–	–	·	·
COc1ccc2c(c1)OC[C@H]1[C@H]2N2C(=O)c3cc(OC)c(OC)cc3NC(=O)[C@@]2(C)[C@H]1c1ccccc1	–	–	·	–	–	–	·	·
CCc1noc(C)c1C(=O)Nc1cc(S(=O)(=O)N2CCOCC2)ccc1OCC(F)(F)F	–	–	·	–	–	–	·	·
Cc1cccc(N=Nc2c(N)n[nH]c2-c2ccc(Cl)cc2)c1	56	–	–	52	–	–	–	–
COc1cc2c(cc1NC(=S)Nc1cccc3ccccc13)oc1ccccc12	–	–	–	–	–	–	·	·
CC(=O)N1C(=O)C2(C(C#N)=C(N)Oc3c2c(C)nn3-c2ccccc2)c2ccccc21 (centres undefined)	–	–	–	–	–	–	·	·
CC(=O)c1cccc(NC(=O)C2CCCCC2)c1	–	–	–	–	–	–	·	·
Cc1[nH]nc(N=CC2=C(O)CC(c3ccco3)CC2=O)c1-c1ccc(Cl)cc1 (centres undefined)	–	–	–	–	–	–	·	·
Cc1sc2ncnc(NCCc3ccc(S(N)(=O)=O)cc3)c2c1C	–	–	–	–	–	–	·	·
C/C(=N\N=C1\NC(=O)C(CC(=O)Nc2ccc(C)c(Cl)c2)S1)C(C)(C)C (centres undefined)	43.9	–	–	51.8	–	–	32.3	–
Cc1cc(NCCCO)n2nc(-c3cccs3)cc2n1	–	–	–	–	–	–	·	·
SMILES	TIM10 inh	tim23-1 inh	NALP1 yeast inh	tim10-1 inh	V-ATPase pHluor	NLRP3 yeast inh	tim10-1 confirm	tim10 confirm
NC(=O)C1CCN(CC(=O)c2c[nH]c3ccc(F)cc23)CC1	–	–	–	–	–	–	·	·
Cc1ccc(C(=O)Nc2ccc(S(=O)(=O)N3CCc4ccccc43)cc2)o1	52	–	–	49	–	–	33	43
COc1ccc(C(=O)Nc2ccc(S(=O)(=O)N3CCCCC3)cc2)cc1	61	–	–	48	–	–	64	62
COc1ccc(C(=O)C(CN2CCOCC2)c2ccccc2)cc1 (centres undefined)	48	–	–	55	–	–	54	66
COc1ccc(S(=O)(=O)/N=C2/C=CC(=O)C(C)=C2C)cc1	–	–	–	–	–	–	·	·
O=C(COc1ccc2ccccc2c1)Nc1ccc(S(=O)(=O)N2CCCCCC2)cc1	46	–	–	41	–	–	37	–
Oc1ccc(-c2nccc(-c3ccc(Br)cc3)n2)cc1	41	–	–	47	–	–	49	64
COc1ccc(C(=O)C2CCCN(C(=O)CSC)C2)cc1OC (centres undefined)	–	–	–	–	–	–	·	·
Cc1ccc(C(=O)c2oc3nc(C)cc(C)c3c2N)cc1	–	–	–	–	–	–	·	·
Cc1cc(C(=O)NCC23CC4CC(CC(C4)C2)C3)c(C)o1	40	–	–	45	·	–	–	34
Cn1cc(SCC(=O)O)c2ccccc21	–	–	–	–	–	–	·	·
Nc1cc(-c2ccc(Br)cc2)nc2cc(-c3ccccc3)nn12	–	–	–	–	–	–	·	·
O=C(C1CCCO1)N1N=C(c2ccc(Br)cc2)CC1c1ccco1 (centres undefined)	–	–	–	–	–	–	·	·
COc1ccc(CN(C)[C@H]2C[C@H]3c4[nH]c5ccccc5c4CCN3C[C@H]2[C@H](C)O)cc1	·	·	·	·	–	·	·	·
COC(=O)N/N=C/c1ccc(-c2ccccc2Cl)o1	–	–	·	–	–	–	·	·
O=C(NC(=S)Nc1nc2c(s1)CSc1ccccc1-2)c1ccccc1	44	–	–	48	–	–	–	30
O=C(Oc1ccc(/C=N/O)cc1)c1ccccc1Cl	56.6	–	–	51.8	–	–	45.0	–
Cc1ccc(NC(=O)CN2CCCN(S(=O)(=O)c3ccc(Br)s3)CC2)cc1	42.4	–	–	43.5	–	–	32.4	–
Cc1oc2c(O)c(O)ccc2c(=O)c1-c1cnn(-c2ccccc2)c1	–	–	–	–	–	–	·	·
Cc1ccccc1S(=O)(=O)c1c(C)cc(C)n(C(C)C)c1=O	52	–	–	41	–	–	34	–
CCCCCC[N+](C)(C)CCSSCC[N+](C)(C)CCCCCC	–	–	·	–	–	–	·	·
CN(C(=O)COC(=O)c1ccc2c(c1)OCCO2)c1ccccc1	49.8	–	–	44.1	–	–	47.5	43.0
O=c1[nH]c(N/N=C/c2ccccc2)nc2ccccc12	41	–	–	44	–	–	38	–
CC(C)CCN(C(=O)CNC(=O)c1ccco1)C(C(=O)NC1CCCCC1)c1cccnc1 (centres undefined)	–	–	–	–	–	–	·	·
CCOC(=O)c1ccc(NC(=O)CC2C(=O)OCCN2CC)cc1 (centres undefined)	43.7	–	–	68.4	–	–	58.8	57.9
CCOC(=O)N1CCC(N2CCN(S(=O)(=O)c3ccc(OC)cc3)CC2)CC1	–	–	–	–	–	–	·	·
O=C(O)c1ccccc1N=Cc1c(O)n(-c2nccs2)c(=O)c2ccccc12	–	–	–	–	–	–	·	·
O=C(Nc1nnc(Cc2ccccc2)s1)C1CCC1	–	–	–	–	–	–	·	·
